Activity calls are given as the source filed them.

The record followed here is PubChem BioAssay.

Experiment [1] concerns Human papillomavirus type 1a protein E7 (residues 44-93). Kind of experiment: small molecules binding HPV E7 44-93 – biochemical, small-molecule microarray, residues 44-93, 635 nm fluorescence, primary screen (AID 1108).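 Further: E7 fragment applied at 1 µg/mL in TBST for 1 h at 4 C; score combines spot fluorescence with its signal to noise ratio.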 The note with it: fluorescence 635 nm, higher = more signal.
Experiment [2] in a line: hepatitis C replication reporter changes, two-sided – Huh7 cells, luciferase reporter, HCV replication inhibitor project, primary screen (AID 1109).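 Further: huh7 hepatoma cells harbouring a luciferase neomycin HCV replicon reporter; luciferase luminescence as measure of HCV replicon replication; test concentration not given here.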 The conditions noted are these: Huh7 HCV replicon luciferase reporter, 48 h; higher = more signal.
For experiment [3], the target named is Left-right determination factor 2 (Homo sapiens) (UniProt O00292). Kind of experiment: small molecules binding LEFTY2 protein – biochemical, small-molecule microarray, 635 nm fluorescence scan, primary screen (AID 1110). The note with it: higher = more signal.
Experiment [4] concerns the target Calmodulin-1 (Homo sapiens) (UniProt P0DP23). Kind of experiment: small molecules binding calmodulin-1 with EGTA – biochemical, small-molecule microarray, Cy5-labelled CALM1, profiling panel (AID 1111).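 Further: labelled calmodulin applied in Tris saline Tween buffer holding calcium plus EGTA and DTT.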 The note with it: Cy5-CALM1 binding fluorescence, higher = more signal.
Experiment [5] shares this target. Description: small molecules binding Ca-loaded calmodulin-1 – biochemical, small-molecule microarray, Cy5-labelled CALM1, plus calcium, artefact control for SMM control-protein annotation, profiling panel (AID 1112).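 Further: score merges spot fluorescence with signal to noise from triplicate slides.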 The note with it: Cy5-CALM1 binding fluorescence, higher = more signal.
A short description of experiment [6]: probe aWnt5a binding to arrayed compounds – biochemical, biotinylated probe, 635/667 nm fluorescence, primary screen (AID 1113).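 Further: score merges 667 nm fluorescence intensity with signal-to-noise per printed feature.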 The conditions noted are these: small-molecule microarray, higher = more signal.
A short description of experiment [7]: probe aShh binding to arrayed compounds – biochemical, biotinylated probe, 635/667 nm fluorescence, primary screen (AID 1114).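 Further: probe is biotin-labelled aShh protein from a stem cell growth factor screen; measures binding of labelled protein to compounds printed on the slide; score merges feature fluorescence at 667 nm with signal-to-noise.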 The note with it: small-molecule microarray, higher = more signal.
The nature of experiment [8]: probe aNog binding to arrayed compounds – biochemical, biotinylated probe, 635/667 nm fluorescence, primary screen (AID 1115).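 Further: probe is biotinylated aNog protein used at 0.15 µg/mL for 1 h at 4 C; z-score combines 667 nm fluorescence of each spot with its signal to noise.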 The note with it: small-molecule microarray, higher = more signal.
The target of experiment [9] is Torsin-1A-interacting protein 1 (Homo sapiens) (UniProt Q5JTV8). Kind of experiment: compound microarray binding of lysate hLAP1 – cell lysate, small-molecule microarray, COS7 lysate, 635/667 nm fluorescence, primary screen (AID 1116). The conditions noted are these: 635 nm fluorescence, higher = more signal.
In experiment [10] the target is Alpha-bungarotoxin (Bungarus multicinctus) (UniProt P60615). Kind of experiment: compounds binding labelled alpha-BTX control protein – biochemical, small-molecule microarray, Alexa647 label, 635/667 nm fluorescence, artefact control for SMM control protein annotation, profiling panel (AID 1117). The note with it: alpha-BTX-A647 binding fluorescence, higher = more signal.

The target in another experiment is Albumin (Bos taurus) (UniProt P02769). Description: compounds binding labelled BSA control protein – biochemical, small-molecule microarray, Alexa647 label, 635/667 nm fluorescence, artefact control for SMM control protein annotation, profiling panel (AID 1118).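 Further: score merges 667 nm emission intensity and signal-to-noise per printed compound spot.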 The conditions noted are these: BSA-A647 binding, fluorescence 635 nm, higher = more signal.
Experiment [11] in a line: probe aXIP binding to arrayed compounds – biochemical, NeuroSMM set, 635/667 nm fluorescence, primary screen (AID 1119).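 Further: probe is the protein aXip251-270 applied at 1 µg/mL to compound-printed slides; binding of probe to printed compounds measured as 667 nm fluorescence plus signal to noise.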 The conditions noted are these: small-molecule microarray, higher = more signal, called active from +8 up or from −8 down.
A short description of experiment [12]: probe aNOTCH3 binding on compound microarray – biochemical, small-molecule microarray, 635/667 nm fluorescence, primary screen (AID 1120).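 Further: probe is a biotin-tagged antibody raised against NOTCH3 rather than NOTCH3 protein; score merges spot fluorescence near 667 nm with spot signal to noise.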 The conditions noted are these: higher = more signal.
Experiment [13] is described as follows: probe aNOTCH2 binding on compound microarray – biochemical, small-molecule microarray, 635/667 nm fluorescence, primary screen (AID 1121).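 Further: score merges feature fluorescence read at 667 nm with its signal to noise.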 The note with it: higher = more signal.
Experiment [14] addresses Carbonic anhydrase 2 (Homo sapiens) (UniProt P00918). Kind of experiment: compounds binding carbonic anhydrase 2 – biochemical, small-molecule microarray, Alexa647-labelled CAII, profiling panel (AID 1122). The note with it: CAII-A647 binding fluorescence, higher = more signal.
Experiment [15] is described as follows: COS7 lysate on small-molecule microarray, probe aHis, 635 nm (AID 1123).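 Further: z-score combines 667nm fluorescence intensity with signal-to-noise per printed compound spot.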 The conditions noted are these: COS7 cell lysate, fluorescence, higher = more signal.
The nature of experiment [16]: probe aLAP1 signal on lysate-treated microarray – cell lysate, small-molecule microarray, COS7 lysate, primary screen (AID 1124).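 Further: lysate comes from COS7 cells expressing LAP1 and is applied at 0.3 µg/mL; score merges spot fluorescence near 667 nm with signal-to-noise over triplicate slides.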 The conditions noted are these: probe aLAP1, fluorescence, higher = more signal.
The next experiment deals with Sam68 (KHDRBS1). Kind of experiment: compounds binding KHDRBS1 protein – biochemical, small-molecule microarray, 635 nm fluorescence, primary screen (AID 1125).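 Further: score merges 667 nm channel intensity with signal to noise over triplicate slides.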 The conditions noted are these: higher = more signal.
Experiment [17] deals with Chordin-like protein 2 (CHRDL2). Description: compounds binding chordin-like 2 – biochemical, small-molecule microarray, 635 nm fluorescence, primary screen (AID 1126).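 Further: printed compound slides probed with Chrdl2 protein at 4 µg/mL for 1 h at 4 C; score merges 667 nm emission intensity with signal to noise over three replicate slides.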 The conditions noted are these: fluorescence 635 nm, higher = more signal.
In experiment [18] the target is Concanavalin-A (Canavalia ensiformis) (UniProt P02866). Kind of experiment: compounds binding concanavalin A lectin – biochemical, small-molecule microarray, Alexa647 label, 635 nm, artefact control for SMM control protein annotation, primary screen (AID 1127).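 Further: z combines 667 nm emission intensity with signal-to-noise across three replicate slides.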 The note with it: ConA-A647 binding fluorescence, higher = more signal.
Sequence of Concanavalin-A (Canavalia ensiformis) (P02866 whole entry, looked up): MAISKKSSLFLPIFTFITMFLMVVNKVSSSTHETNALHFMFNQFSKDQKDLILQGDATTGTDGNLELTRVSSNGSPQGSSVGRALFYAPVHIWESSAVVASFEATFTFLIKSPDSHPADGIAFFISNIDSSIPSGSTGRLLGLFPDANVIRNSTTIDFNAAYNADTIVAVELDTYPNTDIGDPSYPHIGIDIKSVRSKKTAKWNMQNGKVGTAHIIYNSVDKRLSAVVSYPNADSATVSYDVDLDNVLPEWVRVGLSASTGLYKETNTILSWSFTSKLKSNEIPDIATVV

Sequence of Albumin (Bos taurus) (P02769 whole entry, looked up): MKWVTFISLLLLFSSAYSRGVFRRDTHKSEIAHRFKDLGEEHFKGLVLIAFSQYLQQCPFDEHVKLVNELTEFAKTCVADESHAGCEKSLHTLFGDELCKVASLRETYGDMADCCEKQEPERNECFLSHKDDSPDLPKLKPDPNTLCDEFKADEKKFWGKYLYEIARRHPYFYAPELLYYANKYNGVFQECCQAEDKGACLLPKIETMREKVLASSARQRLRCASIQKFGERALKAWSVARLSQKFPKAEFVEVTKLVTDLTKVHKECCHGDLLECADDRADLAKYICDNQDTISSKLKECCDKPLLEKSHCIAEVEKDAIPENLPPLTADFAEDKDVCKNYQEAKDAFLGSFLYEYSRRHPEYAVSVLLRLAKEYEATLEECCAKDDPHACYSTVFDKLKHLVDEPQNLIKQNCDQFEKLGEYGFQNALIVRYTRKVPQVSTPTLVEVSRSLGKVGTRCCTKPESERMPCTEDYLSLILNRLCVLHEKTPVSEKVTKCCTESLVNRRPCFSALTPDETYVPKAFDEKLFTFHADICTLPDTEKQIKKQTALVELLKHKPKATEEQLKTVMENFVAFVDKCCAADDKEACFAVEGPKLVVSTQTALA
Sequence of Torsin-1A-interacting protein 1 (Homo sapiens) (Q5JTV8 whole entry, looked up): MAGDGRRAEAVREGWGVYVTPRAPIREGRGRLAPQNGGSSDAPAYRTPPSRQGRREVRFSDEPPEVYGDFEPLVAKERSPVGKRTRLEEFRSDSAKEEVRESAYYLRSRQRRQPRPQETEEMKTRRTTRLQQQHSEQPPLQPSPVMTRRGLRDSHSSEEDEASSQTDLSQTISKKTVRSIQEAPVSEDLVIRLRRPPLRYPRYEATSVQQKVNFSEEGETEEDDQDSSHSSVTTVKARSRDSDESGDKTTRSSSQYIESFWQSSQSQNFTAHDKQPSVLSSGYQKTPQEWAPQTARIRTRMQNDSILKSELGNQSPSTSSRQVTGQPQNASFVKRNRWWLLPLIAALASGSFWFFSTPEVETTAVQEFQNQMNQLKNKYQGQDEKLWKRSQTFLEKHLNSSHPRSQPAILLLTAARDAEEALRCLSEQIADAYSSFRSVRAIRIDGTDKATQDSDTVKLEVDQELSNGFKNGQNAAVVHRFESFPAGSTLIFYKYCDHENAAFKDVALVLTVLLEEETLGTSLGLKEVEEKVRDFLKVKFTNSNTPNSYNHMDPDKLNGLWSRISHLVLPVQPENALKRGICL
Sequence of Left-right determination factor 2 (Homo sapiens) (O00292 whole entry, looked up): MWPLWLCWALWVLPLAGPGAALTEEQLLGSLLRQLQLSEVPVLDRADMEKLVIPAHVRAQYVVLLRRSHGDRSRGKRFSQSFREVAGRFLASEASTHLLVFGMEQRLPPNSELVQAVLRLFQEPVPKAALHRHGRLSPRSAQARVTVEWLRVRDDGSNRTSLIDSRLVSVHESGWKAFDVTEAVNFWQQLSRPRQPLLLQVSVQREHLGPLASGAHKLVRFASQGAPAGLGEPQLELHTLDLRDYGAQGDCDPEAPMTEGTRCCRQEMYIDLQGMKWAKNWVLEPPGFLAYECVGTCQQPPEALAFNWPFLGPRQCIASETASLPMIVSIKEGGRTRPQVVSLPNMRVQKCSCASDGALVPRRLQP
Sequence of Alpha-bungarotoxin (Bungarus multicinctus) (P60615 whole entry, looked up): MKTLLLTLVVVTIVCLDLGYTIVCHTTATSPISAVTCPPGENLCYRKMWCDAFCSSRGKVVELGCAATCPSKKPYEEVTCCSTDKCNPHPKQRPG

Turning to `COCCOC(=O)N1C(=O)[C@@]2(c3cc(C#CCC(C(=O)OC)C(=O)OC)ccc31)[C@H](C(=O)N1CCN(c3ncccn3)CC1)[C@H]1C(=O)O[C@H](c3ccccc3)[C@H](c3ccccc3)N1[C@@H]2c1ccc(O)cc1`, the composite z-score in experiment [1] is 0.435; in experiment [3], 0.394; in [4] it was 1.22; in [5], 0.601; in experiment [6], 0.0077; in experiment [7], 0.272. For the same compound, the composite z-score in experiment [8] is 0.0574; in experiment [9], 0.518; in experiment [10], 1.71; in the experiment with Albumin (Bos taurus) it was 0.752; in experiment [12] it was -0.0343; in experiment [13], -0.0956. Further, the composite z-score in experiment [14] is 0.55; in experiment [15] it was 1.48; in [16], 0.695; in the experiment on Sam68 (KHDRBS1), 1.3; in [17], -0.358; in [18], 1.01. The compound also came in with a z-score in experiment [2] of -0.513. Also, the composite Z-score in experiment [11] was 0.394 (inactive).
Regarding `C=CC[C@@]12N=C(c3ccc(OCCCO)cc3)O[C@@H]1c1ccccc1CN(Cc1ccccc1)C2=O`, the composite z-score in experiment [1] is 1.17; in experiment [3] it was -0.397; in experiment [4], 1.06; in [5], 0.429; in experiment [6], -0.0403; in [7], 0.116. Besides, the composite z-score was 0.87 in experiment [8]; 1.08 in experiment [9]; 1.56 in experiment [10]; 0.127 in the experiment with Albumin (Bos taurus); 0.0242 in experiment [12]; -0.053 in experiment [13]. Moreover, the composite z-score came out at 0.496 in [14]; 1.96 in experiment [15]; 0.377 in experiment [16]; 1.29 in the experiment with Sam68 (KHDRBS1); 0.213 in experiment [17]; 1.02 in experiment [18]. In addition, the z-score in experiment [2] is -3.23. Moreover, the composite Z-score in experiment [11] is 0.999 (inactive).
For `CCCC/C=C/[C@H]([C@@H](O)Cc1ccccc1)N(CC#Cc1ccccc1)Cc1ccccc1Br`, the composite z-score in experiment [1] is -0.373; in experiment [3], -1.81; in experiment [4] it was -0.269; in [5] it was 0.74; in [6] it was -0.166; in [7], -0.366. Further, the composite z-score in experiment [8] is -0.132; in [9], -0.356; in experiment [10], -0.647; with Albumin (Bos taurus) it was -0.861; in experiment [12] it was -0.346; in experiment [13] it was -0.171. The composite z-score in experiment [14] was -0.382; in [15], 0.0748; in experiment [16], 0.006; with Sam68 (KHDRBS1), -0.61; in [17], -1.64; in experiment [18], -0.89. The compound further had a z-score in [2] of -1.29. In [11], the composite Z-score is 0.911 (inactive).
Regarding `CO[C@]12C=C(Br)[C@@H](C[C@@H]1c1ccccc1)[C@@]1(CO1)C2=O`, the composite z-score is -0.468 in experiment [1]; 0.36 in [3]; -0.264 in experiment [4]; -0.533 in experiment [5]; -0.0125 in experiment [6]; -0.0146 in experiment [7]. Further, the composite z-score was 0.0256 in [8]; -0.161 in [9]; -0.3 in [10]; 0.139 in the experiment with Albumin (Bos taurus); 0.0773 in [12]; -0.11 in experiment [13]. Further, the composite z-score in experiment [14] is 0.143; in [15], -0.245; in [16], -0.0571; in the experiment on Sam68 (KHDRBS1), 0.0999; in experiment [17] it was 0.77; in experiment [18] it was 0.0193. Further, the z-score in experiment [2] is -2.97. Besides, in experiment [11], the composite Z-score was -0.0467 (inactive).
With `O=C1OCCC=C[C@H]2OC34C=CCN(Cc5ccccc5)C(=O)[C@H]3N(CCO)C(=O)[C@@H]4C12` (stereo not given in full), the composite z-score was -0.936 in experiment [1]; -0.591 in experiment [3]; -0.675 in experiment [4]; 0.681 in experiment [5]; -0.248 in experiment [6]; -0.276 in [7]. The composite z-score is -0.224 in [8]; -0.18 in [9]; -2.01 in experiment [10]; -0.121 with Albumin (Bos taurus); -0.0967 in experiment [12]; -0.19 in experiment [13]. For the same compound, the composite z-score in [14] was 0.459; in [15], -0.59; in [16], -0.227; in the experiment on Sam68 (KHDRBS1) it was -1.04; in [17], -0.849; in experiment [18], -1.18. In addition, the z-score in [2] was -1.23. Also, the composite Z-score in [11] is -0.141 (inactive).
Consider `O=C1c2ccccc2[C@](Cc2ccccc2I)(C(=O)O)[C@H](c2ccc(CO)cc2)N1C1CCCCC1`, for which the composite z-score was 1.02 in experiment [1]; 0.15 in experiment [3]; 1.61 in [4]; 0.487 in [5]; -0.0203 in experiment [6]; -0.018 in experiment [7]. Besides, the composite z-score is 0.213 in [8]; 1.5 in [9]; 1.53 in [10]; 0.823 with Albumin (Bos taurus); 0.447 in [12]; -0.0708 in experiment [13]. In addition, the composite z-score in experiment [14] was 0.739; in experiment [15], 3.57; in experiment [16] it was 0.589; in the experiment with Sam68 (KHDRBS1) it was 1.3; in experiment [17], -0.423; in experiment [18], 1.21. The z-score in [2] was -1.33. In experiment [11], the composite Z-score is 0.222 (inactive).
